# Bioassay records from PubChem.
# uPA generation – cell surface uPA generation inhibition. cell surface uPA generation assay, qHTS. Potency, µM (top dose mostly 38.3 µM), inactives show at the top dose activity change, negative = inhibition, hits mostly inhibitors. 330,000 compounds, 0.31% hits. AID 540303; active = well fitted inhibition curve with a large enough effect; inconclusive = small, poorly fitted or top-dose-only effect; inactive = no such curve, though single readings can be large or run the other way; tested in mouse RAW 264.7 cells; also: potency is read from the fitted curve at half-maximal effect; % is scaled to controls: 0 for no effect and ±100 for the full control effect; nearly all actives have a fitted effect of over 55% in size
# HepG2 tox – counter-screen for TGF-b inhibitors: cytotoxicity in HepG2 cells; HepG2 CAGA-GFP viability, ATP luminescence, 18 h; Potency, µM (doses to about 46.1 µM), for the others: at the highest dose activity change, negative = cytotoxicity, most hits filed as cytotoxic; 410,000 compounds, 0.76% hits; AID 588856; also: potency is read from the fitted curve at half-maximal effect
#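 HepG2 CAGA-GFP cells (1000/well, DMEM with 1% FBS) received compound, then TGF-beta at 500 pg/mL final, and were incubated 18 hours at 37 degrees C. Viability was read by CellTiter-Glo luminescence. Media-only wells were set as complete cell-killing and DMSO as no toxicity.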
# S2 tox – cell viability loss in ATXN counter-screen; S2 cells (HEK-293 line with an ATXN2-luciferase reporter) viability, CellTiter-Fluor protease fluorescence, 24 h; AID 651635; Potency, µM (titrated, usually from 56.7 µM), most hits filed as cytotoxic; 400,000 compounds, 0.49% hits; also: potency is read from the fitted curve at half-maximal effect; nearly all actives have a fitted effect of over 40% in size
# Giardia kill – kills Giardia lamblia | Giardia lamblia trophozoite viability | activity change, % at 7.66 µM, hits read low | 340,000 compounds, 0.15% hits; in the data active = activity change below about -80%; inconclusive = between about -30% and that limit;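 also: parasites exposed to compound for two days anaerobically before the ATP read; % is scaled to controls: 0 for no effect and ±100 for the full control effect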
#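 Each well holds 100 Giardia trophozoites and compound. After two days (48 hrs) at 37 deg C in anaerobic conditions, ATP is quantified by luminescence.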
# ATXN2 expr inh – ATXN2 expression inhibition. HEK-293 ATXN2-luciferase reporter, luminescence, 24 h. Potency, µM (highest dose often 57 µM), for inactives: at the highest dose activity change, negative = inhibition, hits mostly inhibitors. 360,000 compounds, 0.72% hits. AID 1745845; also: potency is read from the fitted curve at half-maximal effect; % is scaled to controls: 0 for no effect and ±100 for the full control effect; nearly all actives have a fitted effect of over 55% in size
#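 qHTS (up to 57 uM final) was run with 24 h compound exposure of reporter cells at 37 °C. Each well was multiplexed: SteadyGlo luminescence measured ATXN2-luciferase expression after a fluorogenic Gly-Phe-AFC viability readout (25 uM final).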
# TGFb SMAD3 inh – blocks TGF-b signaling. HepG2 CAGA-GFP TGF-b/SMAD3 reporter, GFP fluorescence, 18 h; TGF-beta stimulated, 500 pg/mL final. Potency, µM (titrated, usually from 46.1 µM), for inactives: at the top dose activity, negative = inhibition, actives largely listed as inhibitors. 410,000 compounds, 1.2% hits. AID 588855; also: potency is read from the fitted curve at half-maximal effect; % is scaled to controls: 0 for no effect and ±100 for the full control effect; nearly all actives have a fitted effect of over 65% in size
#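 Read-out: total well GFP (ex488/em500-530) summed from mean per-cell fluorescence. Cells: HEPG2 CAGA-GFP, 1% FBS DMEM, 18 h at 37 degrees C with 500 pg/mL final TGF-beta. Unstimulated wells served as the full-inhibition control; stimulated DMSO wells = 0%.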
# Active calls of the source: *; i = inactive; ? = inconclusive; nt = no result shown; ! = a repeat was not active. Compounds with a hit are over-represented: about 2.6% of the library has one in this group of screens. Unless noted, calls follow the shape of the dose curve; as a rule, active = well fitted curve in the direction sought with a large enough effect; inconclusive = small, poorly fitted or top-dose-only effect, or another doubt; inactive = no such curve, though single readings can be large; an effect the other way counts as inactive or inconclusive.
SMILES,uPA generation,HepG2 tox,S2 tox,Giardia kill,ATXN2 expr inh,TGFb SMAD3 inh
C[C@@H]1CN([C@H](C)CO)S(=O)(=O)c2ccc(C#Cc3ccccc3F)cc2O[C@H]1CN(C)C(=O)c1ccc2c(c1)OCO2,nt,-30%,13µM*,nt,?,?
CCc1ccccc1-n1nnc(-c2nsc(NC(=O)c3ccc(C)c(C)c3)n2)c1C,nt,-40%,nt,nt,nt,10µM*
CNC(=O)c1cccc(-c2ccc3c(N4CCOC[C@H]4C)nc(N4CCOC[C@H]4C)nc3n2)c1,nt,nt,nt,nt,-32%,nt
CCCCCCCCCCN(CCCCCCCCCC)c1ccc(/C=C/c2ccnc3ccccc23)cc1,nt,-2%,nt,nt,nt,-2%
COC(=O)c1cc(OC)c(OC)cc1NC(=S)Nc1cc(Cl)ccc1OC,-3%,-1%,i,-14,3%,-28%
Cc1oc(-c2cccc(Cl)c2)nc1CN1CCCC(C(=O)NCc2ccc(Cl)cc2)C1 (stereo not given),nt,-7%,i,nt,2%,?
COc1ccc2ccc3c(c2c1)N=CC1(O3)N(C)c2ccccc2C1(C)C (stereo not given),-21%,-48%,i,5,-9%,7.9µM*
O=C(COC(=O)Cc1ccccc1F)Nc1cccc(F)c1,9%,22%,i,-21,-1%,-3%
CCOc1ccc(C(=O)Nc2ccccc2N2CCOCC2)cc1,3%,-5%,i,8,-35%,9%
COc1ccc(/C=C2\SC(=O)N(CCNC(=O)C3=COCCO3)C2=O)cc1,7.1µM*,5%,?,3,23%,-3%
COc1cc2nc(N3CCCC(O)C3)c(CNCc3ccccc3F)cc2c(OC)c1OC (stereo not given),nt,nt,i,nt,nt,nt
Cc1[nH]c2ccccc2c1/C=C/c1c(C)[nH]c2ccccc12,nt,-48%,nt,nt,nt,6.3µM*
Oc1c(Cl)c(Cl)c2ncccc2c1Cl,2%,12%,i,-13,-16%,6%
O=C1c2ccc3c4c(ccc(c24)C(=O)N1NC(=O)C(F)(F)F)CC3,7%,5%,i,-11,-6%,1%
O=C1N/C(=C/c2ccc(N3CCOCC3)o2)C(=O)N1c1cccc(Cl)c1,4µM*,-54%,i,31,-33%,10µM*
COCCn1c(C)cc(C(=O)CSc2n[nH]c(N)n2)c1C,3%,-12%,i,-8,12%,-8%
C=CCCC(=O)Nc1nc(C)c(-c2csc(Nc3ccccc3OC)n2)s1,3.5µM*,9%,?,28,-20%,-22%
CCc1ccc(CNC(=O)CSc2c3c(nc4ccc(Cl)cc24)CCCC3)cc1,nt,-18%,nt,nt,nt,-19%
CC1CCC(CN2C(Nc3ccccc3)=NC[C@@H]2Cc2ccccc2)CC1 (stereo not given in full),-20%,-37%,?,21,16µM*,-7%
COc1ccc(C2CC(c3cccs3)=NN2C(=O)CCC(=O)O)cc1 (stereo not given),2%,7%,i,15,nt,12%
Cc1ccnc(NC(=O)c2ccc(S(=O)(=O)N3CCCCCC3)cc2)c1,-14%,2.2µM*,i,7,33%,-23%
COc1ccccc1/C=C/c1nc2ccccc2[nH]1,nt,8.9µM*,nt,nt,nt,0%
COc1cccc(C(=O)NCCc2csc(-c3ccc(Cl)cc3)n2)c1,nt,-28%,?,nt,?,13µM*
Cc1ccccc1NC(NC(=O)OCCn1c([N+](=O)[O-])cnc1C)C(Cl)(Cl)Cl (stereo not given),5%,-1%,i,-82*,6%,?
O=C(Cc1ccc(F)cc1)Nc1ccc(Cl)cn1,6%,-21%,i,-12,9%,-3%
SMILES,uPA generation,HepG2 tox,S2 tox,Giardia kill,ATXN2 expr inh,TGFb SMAD3 inh
O=C(OCCN1CCOCC1)c1ccc(OCCN2CCOCC2)cc1,3%,0%,i,-7,5%,9%
O=C(NNc1nc2ccccc2o1)c1ccccc1,-4%,-25%,i,-18,1.6µM*,18%
CC1(C)Cc2c(sc(NC(=O)c3ccc(S(=O)(=O)N4CCCCCC4)cc3)c2C#N)C(C)(C)N1,-1%,-8%,i,-19,1%,-7%
O=C(c1[nH]ncc1-c1cccc(Br)c1)C1CO1 (stereo not given),-11%,-13%,?,8,-36%,?
CCS(=O)(=O)c1ncc(Cl)c(C(=O)N2CCN(c3ccc(OC)cc3)CC2)n1,nt,11µM*,nt,nt,nt,nt
Cc1ccc(/C=C/C(=O)c2c(C)cc(C)[nH]c2=O)cc1,nt,-48%,?,-7,?,-4%
Cc1cc2ccccc2c[n+]1C,nt,2%,nt,nt,nt,-1%
Cc1ccccc1OCC(=O)N/N=C/c1cn(Cc2ccccc2)c2ccccc12,2%,-31%,i,-2,-23%,8.9µM*
N#CC1=C(N)Oc2c(ccc3cccnc23)C1c1ccccc1 (stereo not given),1.3µM*,-35%,?,6,-35%,?
Cc1ccc(C(=O)Nc2nc3ccccc3[nH]2)cc1,-5%,-70%,i,-92*,3.5µM*,-20%
Cc1ccc(S(=O)(=O)N2CCN(c3nc(C(N)=O)nc4ccccc34)CC2)cc1,nt,nt,nt,14,nt,nt
Cc1cc(C)cc(C(=O)NCCn2cc(C(=O)N3CCSCC3)nn2)c1,nt,nt,i,nt,nt,nt
CC(=O)NC(c1ccco1)c1ccc2cccnc2c1O (stereo not given),-14%,-14%,i,-4,10µM*,?
Cc1ccc(C(=O)Nc2ccc3c(c2)OCCO3)cc1,-8%,-26%,i,?,13µM*,17%
COCCn1c(C)cc(C(=O)CSc2nnc(C)s2)c1C,-6%,-4%,i,?,5µM*,12%
CN(C)c1ccc(/C=C2\C=Nc3ccccc32)cc1,nt,-40%,nt,nt,nt,?
O=C(NCCO)c1cn(C2CCN(Cc3c(F)cccc3Cl)CC2)nn1,nt,nt,i,nt,nt,nt
COc1cc2c(cc1NC(=O)C(Cl)Cl)-c1ccc(NC(=O)C(Cl)Cl)cc1C2,-11%,7.9µM*,nt,-5,-17%,4.5µM*
